12-hLO inh: qHTS Assay for Inhibitors of 12-hLO (12-human lipoxygenase). Polyunsaturated fatty acid lipoxygenase ALOX12 (Homo sapiens), P18054. purified 12-hLO, xylenol orange hydroperoxide absorbance. Potency, µM (series often up to 57.1 µM), for inactives: at the highest dose activity change, negative = inhibition, hits mostly inhibitors. 150,000 tested, 0.12% active. AID 1452, 2008; also: potency is read from the fitted curve at half-maximal effect; nearly all actives have a fitted effect of over 55% in size
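Purified human 12hLO (150 nM final) was preincubated with compounds for 15 min at room temperature in 25 mM Hepes pH 7.0, 0.01% Triton X-100, then reacted with 40 uM arachidonic acid for 30 min. Hydroperoxide was detected with ferrous iron/xylenol orange.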
PNC inhibitor: High Content Assay for Compounds that inhibit the Assembly of the Perinucleolar Compartment; PC3M PTB-GFP, PNC prevalence imaging, 16 h; active compounds read low; activity change (PNC), negative = inhibition, % at 10 µM; 140,000 tested, 3.1% active;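 active = readout at or below -70, meaning at least 70% loss of cells showing the perinucleolar compartment, a nuclear body marking cancer cells; inconclusive = readout between -30 and a set limit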;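 also: plate controls were DMSO wells for no effect and camptothecin positive control wells for full effect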
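Compounds are pinned in duplicate onto adhered PC3M cells stably expressing GFP-tagged PTB and incubated 16 h at 37 C. Cells are then fixed, nuclei stained with Hoechst, and PNC-positive cells counted.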
ALOX15B inhib: qHTS Assay for Inhibitors of 15-hLO-2 (15-human lipoxygenase 2) | Potency, µM (series often up to 57.1 µM), for inactives: top-dose activity change, negative = inhibition, most hits filed as inhibitors | 110,000 tested, 0.56% active | purified 15hLO-2, xylenol orange hydroperoxide absorbance | AID 881, 2007 | Polyunsaturated fatty acid lipoxygenase ALOX15B (Homo sapiens), O15296; also: potency is read from the fitted curve at half-maximal effect; nearly all actives have a fitted effect of over 60% in size
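Enzyme 50 nM, AA 45 uM, 25 mM Hepes pH 7.5 + 0.01% Triton X-100; cpd preinc 15 min RT, rxn 90 min RT; stop/detect with 200 uM XO + 300 uM Fe(II) in 50 mM H2SO4, 30 min; A573/A405.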
An asterisk follows results filed as active; [ ] = dose if it differs, or a comment. Only some compounds are listed: those with a hit (about 3.1% of all), similar ones and a draw of the others. Unless noted, calls follow the shape of the dose curve; as a rule, active = well fitted curve in the direction sought with a large enough effect; inconclusive = small, poorly fitted or top-dose-only effect, or another doubt; inactive = no such curve, though single readings can be large; an effect the other way counts as inactive or inconclusive. Unless noted, % is scaled to controls: 0 for no effect and ±100 for the full control effect.

What do the screens show for `CCN1CCC(O)([C@H](C(=O)O)c2ccccc2)CC1`?
12-hLO inh: 1%[11.4 µM]; ALOX15B inhib: -2%[11.4 µM]

How did Cn1cccc1C(=O)N1CCC2(CCCN(Cc3ccc(C#N)cc3)C2)CC1 do in these assays?
12-hLO inh: -4%; ALOX15B inhib: 9%

How did CCOC(=O)c1[nH]c(C)c(C(=O)N2CCN(C(=O)c3ccco3)CC2)c1C do in these assays?
12-hLO inh: 2%; PNC inhibitor: -100*

How did Cc1cc2c(ncn2C)c(NS(=O)(=O)c2ccccc2Cl)c1C do in these assays?
12-hLO inh: 2%; PNC inhibitor: -83*; ALOX15B inhib: 9%[11.4 µM]

What do the screens show for `O=C1CC(N2CCOCC2)C(=O)N1c1ccccc1Cl` (centres undefined)?
12-hLO inh: 0%; PNC inhibitor: -94*; ALOX15B inhib: -15%

How did COCC(=O)N1CCC2(CC1)CN(c1cccc(-c3ccccc3)c1)C2 do in these assays?
12-hLO inh: -3%; ALOX15B inhib: -11%

What do the screens show for `COc1ccc(CC(=O)NC2=NCCS2)cc1`?
12-hLO inh: -4%; PNC inhibitor: 9; ALOX15B inhib: 4%

Results for S=C(NCc1ccc(Cl)cc1)Nc1ccc(Cl)cc1Cl ?
12-hLO inh: -3%; PNC inhibitor: -12

Results for CCOc1ccc2[nH]c(=O)c(CN(Cc3ccco3)Cc3nnnn3Cc3ccccc3)cc2c1 ?
12-hLO inh: -16%; PNC inhibitor: -17; ALOX15B inhib: 6%

How did COc1ccccc1NC(=O)Nc1nc(-c2cccnc2)nc2ccccc12 do in these assays?
12-hLO inh: -2%[0.00818 µM]; ALOX15B inhib: -13%[0.0915 µM]

What do the screens show for `Cc1cc(C)c2cc(C#N)c(NCCCNC(=O)CCC(=O)O)nc2c1`?
12-hLO inh: -6%; PNC inhibitor: -87*; ALOX15B inhib: 11%

What do the screens show for `O=C(NNC(=O)c1cccnc1SCc1cccc([N+](=O)[O-])c1)c1ccc(F)cc1`?
12-hLO inh: -3%; PNC inhibitor: -87*

How did COC(=O)C1=C(C)NC(C)=C(C(=O)OC(C)C)[C@H]1c1cccc2nonc12 do in these assays?
12-hLO inh: -3%[25.6 µM]; ALOX15B inhib: -3%[25.6 µM]

Results for CCCOc1ccc(C2NC(=S)NC(c3ccccc3)=C2C(=O)Nc2ccc(C)cc2)cc1OC (centres undefined) ?
12-hLO inh: 14µM*; PNC inhibitor: inconclusive

What do the screens show for `COc1cccc(-c2cc(=O)c3cc(NC(=O)c4cccnc4)ccc3[nH]2)c1`?
12-hLO inh: -1%[0.00818 µM]; ALOX15B inhib: 4%[0.0915 µM]

Results for CN1CCC2(CC1)CCN(C(=O)c1ccncc1)CC2 ?
12-hLO inh: 8%; ALOX15B inhib: 2%

What do the screens show for `COC(=O)[C@@]1(Cc2ccc(F)cc2)[C@H]2c3cc(C(=O)N4CCCC4)n(Cc4cccc5ccccc45)c3C[C@H]2CN1C(=O)c1ccccc1`?
12-hLO inh: -3%; ALOX15B inhib: -1%

Results for COCCn1c(=O)c(CCc2ccccc2)nc2cnc(N3CCN(C)CC3)nc21 ?
12-hLO inh: 0%; ALOX15B inhib: 17%

How did Cc1ccc(COc2cccc3c2CCN(Cc2ccc(F)cc2)C3=O)cc1 do in these assays?
12-hLO inh: -7%; PNC inhibitor: -8

Results for CNC[C@@H](SC)c1ccc(O)c(O)c1 ?
12-hLO inh: -4%[11.4 µM]; ALOX15B inhib: -11%[11.4 µM]

How did CCOC(=O)N1CCN(S(=O)(=O)c2ccc(C(=O)Nc3nnc(CC)o3)cc2)CC1 do in these assays?
12-hLO inh: -7%; PNC inhibitor: -82*

What do the screens show for `O=C(C[N+]12CN3CN(CN(C3)C1)C2)c1ccc(-c2ccccc2)cc1`?
12-hLO inh: 1%[11.4 µM]; ALOX15B inhib: -1%[11.4 µM]

What do the screens show for `NC(=O)c1ccccc1NS(=O)(=O)c1cccs1`?
12-hLO inh: 5%; PNC inhibitor: -26; ALOX15B inhib: 0%

What do the screens show for `O=C(c1cccc(F)c1)N1CCC2(CC1)CCN(c1cccc(-c3ccccc3)c1)CC2`?
12-hLO inh: -3%; ALOX15B inhib: 0%

How did CC1CCCCC1NC(=O)c1cncc(Br)c1 (centres undefined) do in these assays?
12-hLO inh: 3%; PNC inhibitor: -81*; ALOX15B inhib: 10%

Results for Cc1ccc(C(C(=O)NC2CCCCC2)N2CCCC2)cc1 (centres undefined) ?
12-hLO inh: -1%; PNC inhibitor: -112*; ALOX15B inhib: 19%

What do the screens show for `CCn1nc(C)c(NC(=O)/C=C/c2cnn(C)c2)c1C`?
12-hLO inh: -4%; PNC inhibitor: -29; ALOX15B inhib: -5%

What do the screens show for `O=C(CCBr)N1CCN(C(=O)CCBr)CC1`?
12-hLO inh: 0%; ALOX15B inhib: 12%

Source: PubChem BioAssay
